# Measured values: PubChem BioAssay (NCI)
# The panel holds about 79,000 compounds, 15% with a hit somewhere; the sample as a whole holds those more often. Values without a mark were called inactive. Active and inactive are the calls of the source. No stated cut-off is given here; in the data, active means growth inhibition above about 70%; inactive means the rest.
# Test: NCI Yeast Anticancer Drug Screen. Data for the wt1 strain (AID 149);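 further: 0% = growth of vehicle-treated wt1 cultures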
# Settings: S. cerevisiae wt1 strain (SPY 50644) growth inhibition, active compounds read high
# Experimental: Growth inhibition of yeast strains with defined genetic alterations is measured as a screen for potential anti-cancer activity. Selected strains with alterations in DNA damage repair or cell cycle control were exposed to compounds and growth inhibition was measured relative to vehicle treated controls. The strain used in this assay is wt1
SMILES,growth inhibition (at 1.2 µM),growth inhibition (at 3.7 µM),growth inhibition (at 11.0 µM),growth inhibition (at 33.0 µM),growth inhibition (at 100.0 µM)
COc1ccc(/C=C2\SC(=S)N(/C=C3\C(=O)N(c4ccccc4)N=C3C)C2=O)cc1OC,3%,5%,11%,48%,76% (active)
CCOC(=O)/C(=C/c1cccc(Cl)c1)N(CC)CC,8%,13%,22%,43%,96% (active)
c1c[nH]c(CN2CCN(Cc3ncc[nH]3)CC2)n1,-1%,7%,97% (active),98% (active),99% (active)
CCCCCCCCCCCCCCCCCCNc1nc(=O)n(C2CC(OP(=O)(O)OCC3OC(n4cc(F)c(=O)[nH]c4=O)CC3O)C(CO)O2)cc1F (stereo not given),4%,-4%,-13%,-8%,46%
CC(C)(C)c1ccc2c(c1)C(=O)c1ccccc1C2=O,0%,12%,14%,12%,15%
CCN1CCC(O)(c2ccc(Oc3ccc(C)cc3)cc2)C(C(=O)c2ccc(Oc3ccc(C)cc3)cc2)C1 (stereo not given),-44%,-31%,97% (active),96% (active),94% (active)
O=C(C(Cl)=C(N1CCCCC1)N1CCCCC1)C(Cl)Cl,-2%,0%,-1%,-1%,1%
CCCCCCCCCCCCOCCOCCOCC(N)=O,-39%,-39%,-41%,95% (active),94% (active)
